Laboratory results as given in the antibiotic and cytotoxicity screens of Wong et al. (2023).
Screen size: about 39,000 compounds; about 1,500 (3.8%) were called active. What follows is part of a selection rich in actives, with near analogues and random picks from the rest.

What follows are compounds tested on HSkMC (human skeletal muscle cells) (assay: cytotoxicity call (relative viability < 0.9)). Settings: 10 µM.

Row | Structure (SMILES) | cytotoxicity call
1 | COc1ccc(NC(=O)N(C)C[C@@H]2OCCCC[C@@H](C)Oc3ccc(NC(=O)Cc4ccccc4)cc3C(=O)N([C@H](C)CO)C[C@H]2C)cc1 | inactive
2 | C[C@@H]1CN([C@@H](C)CO)C(=O)Cc2cc(NC(=O)CCC(F)(F)F)ccc2O[C@H]1CN(C)S(=O)(=O)c1ccccc1 | inactive
3 | C[C@@H]1CN([C@@H](C)CO)C(=O)c2cc(NC(=O)Nc3ccc(C(F)(F)F)cc3)ccc2O[C@@H](C)CCCCO[C@H]1CN(C)Cc1ccc(Cl)c(Cl)c1 | inactive
4 | C[C@@H]1CCCCO[C@H](CN(C)S(=O)(=O)c2ccc(F)cc2)[C@@H](C)CN([C@H](C)CO)C(=O)c2cc(NC(=O)Nc3ccc(C(F)(F)F)cc3)ccc2O1 | inactive
5 | C[C@@H]1CN([C@H](C)CO)C(=O)c2cc(NC(=O)Nc3ccc(C(F)(F)F)cc3)ccc2O[C@@H](C)CCCCO[C@H]1CN(C)Cc1ccc2c(c1)OCO2 | active
6 | CN1C(=O)CO[C@H]2CN(C(=O)NCc3cccnc3)C[C@@H]21 | inactive
7 | C[C@H]1CN([C@@H](C)CO)C(=O)c2cc(NC(=O)Nc3ccc(F)cc3)ccc2O[C@H]1CN(C)CC1CCCCC1 | inactive
8 | C[C@@H]1CN([C@H](C)CO)C(=O)c2cccc(NC(=O)Nc3ccccc3)c2O[C@H]1CN(C)Cc1ccc(Oc2ccccc2)cc1 | inactive
9 | OC[C@@H]1CC[C@@H]2O[C@H](CCc3ccc(C#Cc4ccccc4)cc3)[C@H](n3cc(-c4ccccc4)nn3)C[C@@H]2O1 | active
10 | O=C(C[C@H]1CC[C@@H]2[C@H](COC[C@H](O)CN2S(=O)(=O)c2ccccc2)O1)NCc1ccc(-c2ccccc2)cc1 | inactive
11 | O=C(N[C@@H](c1ccc(-c2ccccc2)cc1)c1cnccn1)C1CCN(Cc2ccc(Oc3ccccc3)cc2)CC1 | inactive
12 | Cc1cc(C)n2nc(N)nc2n1 | inactive
13 | O=C1CN(S(=O)(=O)Cc2ccccc2)C[C@@H]2[C@H](c3ccc(C#Cc4ccc(F)cc4)cc3)[C@H](CO)N12 | active
14 | C[C@@H]1CN([C@H](C)CO)C(=O)c2cc(NC(=O)C3CCCCC3)ccc2O[C@@H](C)CCCCO[C@H]1CN(C)S(=O)(=O)c1ccccc1 | inactive
15 | C[C@@H]1CCCCO[C@@H](CN(C)Cc2ccc(C(F)(F)F)cc2)[C@H](C)CN([C@H](C)CO)C(=O)c2cc(NC(=O)c3ccccc3)ccc2O1 | inactive
16 | COC(=O)C[C@H]1CC[C@@H]2[C@H](COC[C@H](O)CN2S(=O)(=O)c2ccc(F)cc2)O1 | inactive
17 | C[C@@H]1CN([C@@H](C)CO)C(=O)c2cc(NC(=O)NC3CCCCC3)ccc2O[C@@H](C)CCCCO[C@@H]1CN(C)Cc1ccc(C(F)(F)F)cc1 | inactive
18 | C[C@H]1CN([C@@H](C)CO)C(=O)Cc2cc(NC(=O)Cn3cnnn3)ccc2O[C@@H]1CN(C)C(=O)NC1CCCCC1 | inactive
19 | COc1ccc(CCN(C)CCCOc2ccc(S(=O)(=O)c3c(C(C)C)c4ccccc4n3C)cc2)cc1OC | active

Row | Structure (SMILES) | cytotoxicity call
20 | CC(C)(C)OC(=O)C[C@@H]1CC=CC[C@@H](CC(=O)N[C@@H](CO)Cc2ccccc2)C(=O)N[C@@H](C(C)(C)C)COC1=O | inactive
21 | CC(C)NC(=O)Nc1ccc2c(c1)C(=O)N([C@H](C)CO)C[C@@H](C)[C@H](CN(C)Cc1ccccc1)OCCCC[C@H](C)O2 | inactive
22 | Nc1nc(=O)c2[nH]c(=O)cnc2[nH]1 | inactive
23 | C/C(=N\N)c1ccc2ccccc2c1 | inactive
24 | C[C@H](CO)N1C[C@H](C)[C@@H](CN(C)S(=O)(=O)c2ccc(Cl)cc2)Oc2ccc(NC(=O)Cn3cnnn3)cc2CC1=O | inactive
25 | COCC#Cc1ccc2c(c1)O[C@H](CN(C)S(=O)(=O)c1ccc(OC)cc1)[C@H](C)CN([C@@H](C)CO)S2(=O)=O | inactive
26 | COc1ccc(C(=O)NCC(=O)O)cc1 | inactive
27 | C[C@H](CO)N1C[C@H](C)[C@@H](CN(C)C(=O)Nc2cccc3ccccc23)Oc2ccc(NC(=O)Cc3cn(C)c4ccccc34)cc2C1=O | inactive
28 | Cc1nn(C)c(COc2ccc(N3CCN(S(=O)(=O)N(C)C)CC3)cc2)c1-c1cccc2c(CCCOc3cccc4ccccc34)c(C(=O)O)n(CCN3CCNCC3)c12 | inactive
29 | Cc1noc(C)c1NC(=O)Nc1ccc2c(c1)CC(=O)N([C@@H](C)CO)C[C@H](C)[C@H](CN(C)C(=O)Nc1ccc(C(F)(F)F)cc1)O2 | inactive
30 | C[C@H]1CN([C@@H](C)CO)C(=O)Cc2cc(NS(=O)(=O)c3ccccc3)ccc2O[C@H]1CN(C)Cc1ccc(-c2ccccc2)cc1 | active
31 | C[C@@H]1CN([C@@H](C)CO)C(=O)Cc2cc(NC(=O)NC3CCCCC3)ccc2O[C@H]1CN(C)Cc1ccc(Cl)c(Cl)c1 | inactive
32 | C[C@H](CO)N1C[C@H](C)[C@H](CN(C)C(=O)Nc2cccc3ccccc23)Oc2c(NS(=O)(=O)c3ccc(Cl)cc3)cccc2C1=O | inactive
33 | Cc1ccc(S(=O)(=O)N(C)C[C@@H]2Oc3ccc(NS(C)(=O)=O)cc3C(=O)N([C@@H](C)CO)C[C@@H]2C)cc1 | inactive
34 | C[C@H]1CN([C@@H](C)CO)C(=O)Cc2cc(NC(=O)CCCCCC(=O)Nc3ccccc3N)ccc2O[C@@H]1CN(C)Cc1ccc(Oc2ccccc2)cc1 | inactive
35 | O=C(C[C@H]1CC[C@H]2NC[C@@H](O)COC[C@@H]2O1)NCCN1CCCCC1 | inactive
36 | C=CCNC(=O)[C@@H]1[C@H]2C(=O)O[C@H](c3ccccc3)[C@H](c3ccccc3)N2[C@H](c2ccc(O)cc2)[C@@]12C(=O)N(C(=O)OCCOC)c1ccc(C#Cc3ccc(OC)cc3)cc12 | inactive
37 | C[C@H]1CN([C@@H](C)CO)C(=O)c2cc(NC(=O)Cn3cnnn3)ccc2O[C@H]1CN(C)C(=O)Nc1ccc(C(F)(F)F)cc1 | inactive
